Data reported in PubChem BioAssay AID2284181 (EPA ToxCast).
Inconclusive results are not listed. The source made the active and inactive calls. How the source made its calls: active means hit-call score of the fitted dose curve at least 0.9, where 1 is the maximum; inconclusive means response in the unintended direction; inactive means score below 0.9.

target: human Serotonin Receptor 5-HT1A, HTR1A (gene 3350) (UniProt P08908); experiment: ERF_FR_GPCR_hHTR1A: Eurofins (ERF) G Protein-Coupled Receptor (GPCR) Radioligand Binding LeadHunter Assay for human Serotonin Receptor 5-HT1A Agonism, conducted at France lab site
Protocol: ERF_FR_GPCR_hHTR1A is a biochemical, single-readout assay that uses extracted gene-proteins in a cell-free assay. Measurements were taken 1 hour after chemical dosing in a 96-well plate. See 5-HT1A Human Serotonin GPCR Binding (Agonist Radioligand) Assay, Cerep.ERF_FR_GPCR_hHTR1A is an assay component calculated from the ERF_FR_GPCR_hHTR1A assay. It is designed to measure radioligand binding using a type of binding reporter as detected by scintillation counting with radiometry technology.Data from the assay component ERF_FR_GPCR_hHTR1A was analyzed at the assay endpoint, ERF_FR_GPCR_hHTR1A, in the positive analysis fitting direction relative to DMSO as the negative control and baseline of activity. Using a type of binding reporter, gain-of-signal activity can be used to understand changes in binding as they relate to gene HTR1A. To generalize the intended target to other relatable targets, this assay endpoint is annotated to the gpcr intended target family, where the subfamily is serotonin.
Human cells are incubated for 60 minutes at room temprature with [3H]8-OH-DPAT ligand (0.5 nM) and 8-OH-DPAT as control inhibitor. Test Sample Requirements: Minimum for 1) Screen: 60 ul of 10 mM stock -OR- 1 mg (pre-weighed) for 10 uM final testing. 2) Dose Response: 90 ul of 10 mM stock -OR- 1 mg (pre-weighed) for a top concentration at 10 uM.

Chain of human Serotonin Receptor 5-HT1A, HTR1A (gene 3350) (P08908 whole entry, looked up): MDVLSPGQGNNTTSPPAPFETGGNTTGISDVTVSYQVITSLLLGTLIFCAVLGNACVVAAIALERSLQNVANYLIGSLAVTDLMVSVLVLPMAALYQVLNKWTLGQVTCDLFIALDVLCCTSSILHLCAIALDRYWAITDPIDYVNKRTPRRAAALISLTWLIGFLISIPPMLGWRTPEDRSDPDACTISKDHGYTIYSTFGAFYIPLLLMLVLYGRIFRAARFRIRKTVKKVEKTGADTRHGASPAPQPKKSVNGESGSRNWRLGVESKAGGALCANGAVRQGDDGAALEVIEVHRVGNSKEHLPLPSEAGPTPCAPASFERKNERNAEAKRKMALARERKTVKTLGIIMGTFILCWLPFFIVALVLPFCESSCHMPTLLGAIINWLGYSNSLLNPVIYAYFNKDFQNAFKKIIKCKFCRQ

Structure (SMILES) | outcome | AC50
CCCCC[C@H](O)CC(=O)CCc1ccc(O)c(OC)c1 | inactive | –
O=C(/C=C/c1ccc(O)cc1)CC(=O)/C=C/c1ccc(O)cc1 | inactive | –
COc1cc(/C=C/C(=O)CC(=O)/C=C/c2ccc(O)c(OC)c2)ccc1O | – | 2.01 µM (active)
